Reference: PubChem BioAssay AID528 (NMMLSC, 2006)
Out of some 24,000 compounds screened, fewer than 10 were called active. About 9% were inconclusive and are not listed.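 How the source made its calls: active means fluorescent ligand binding to cells raised by more than 40% of the manganese-induced maximum; inconclusive means compound's own fluorescence above 85% of the ligand control signal; inactive means the rest.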 A selection follows.

Molecular target: Integrin alpha-4 (Homo sapiens) (UniProt P13612)
Sequence (P13612 whole entry, looked up): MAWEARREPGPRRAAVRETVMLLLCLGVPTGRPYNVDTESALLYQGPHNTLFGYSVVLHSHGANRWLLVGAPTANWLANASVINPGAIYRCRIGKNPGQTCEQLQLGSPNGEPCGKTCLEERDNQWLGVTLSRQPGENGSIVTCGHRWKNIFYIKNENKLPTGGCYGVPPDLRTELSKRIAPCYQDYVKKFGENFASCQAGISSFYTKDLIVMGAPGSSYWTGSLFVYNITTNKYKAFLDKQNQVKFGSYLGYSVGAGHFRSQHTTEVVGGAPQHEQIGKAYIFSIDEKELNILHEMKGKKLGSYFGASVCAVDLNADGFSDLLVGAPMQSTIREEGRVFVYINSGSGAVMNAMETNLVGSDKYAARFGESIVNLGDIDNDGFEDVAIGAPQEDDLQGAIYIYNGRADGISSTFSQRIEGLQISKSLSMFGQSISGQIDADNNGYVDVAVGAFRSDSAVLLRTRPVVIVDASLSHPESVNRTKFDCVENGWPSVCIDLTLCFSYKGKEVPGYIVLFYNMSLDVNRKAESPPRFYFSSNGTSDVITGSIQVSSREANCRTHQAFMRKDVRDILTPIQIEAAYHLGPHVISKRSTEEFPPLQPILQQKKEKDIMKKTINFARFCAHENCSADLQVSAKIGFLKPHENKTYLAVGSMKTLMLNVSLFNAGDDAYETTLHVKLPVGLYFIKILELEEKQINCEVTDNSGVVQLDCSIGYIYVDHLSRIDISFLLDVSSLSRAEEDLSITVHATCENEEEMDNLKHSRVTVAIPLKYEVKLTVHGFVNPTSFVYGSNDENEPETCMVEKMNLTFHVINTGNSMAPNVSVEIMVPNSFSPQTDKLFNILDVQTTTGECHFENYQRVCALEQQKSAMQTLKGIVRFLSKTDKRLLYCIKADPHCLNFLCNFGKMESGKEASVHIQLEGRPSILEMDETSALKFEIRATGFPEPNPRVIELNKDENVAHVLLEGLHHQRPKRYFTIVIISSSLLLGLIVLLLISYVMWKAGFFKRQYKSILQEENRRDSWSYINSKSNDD
Experiment: enhancers of LDV-FITC binding to VLA-4 integrin, primary screen, Jurkat cells, flow cytometry (AID 528);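 further: 0% = ligand binding without compound and 100% = manganese-stimulated maximal binding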
Settings: active compounds read high, screened at 10 µM (by protocol)

activation, inactive:
CCOC(=O)CSc1nnc(NC(=O)c2cccc(S(=O)(=O)N3CCCCC3)c2)s1 0.5%
CCC(=O)c1ccc(OCC(O)CN2C(=O)NC(C)(C)C2=O)cc1 (stereo unspecified) -4%
Cc1ccc(-c2cc(C(F)(F)F)n3nc(C(=O)N4CCCC4)cc3n2)cc1 -1%
Cc1ccc(CNC(=O)CN2CCN(Cc3ccc(Cl)cc3)C2=O)cc1 -2%
CCn1c(SCC(=O)Nc2ccc3c(c2)OCCO3)nc2c(c1=O)SC(C)C2 (stereo unspecified) -4%
CS(=O)(=O)NCc1ccc(C(=O)NCc2ccccc2)cc1 1%
CCCC(=O)Nc1nnc(CC(=O)OCC)s1 -0.5%
O=C(CC1Oc2ccccc2NC1=O)NCCCN1CCN(Cc2ccccc2)CC1 (stereo unspecified) -1%
CCC1CCCCN1CCNS(=O)(=O)c1ccc2c(c1)CCN2C(C)=O (stereo unspecified) -4%
Cc1oc(-c2cccc(Cl)c2)[n+]([O-])c1C 8%
CCOC(=O)CN1C(=O)C(O)(CC(=O)c2ccccn2)c2ccccc21 (stereo unspecified) 4%
CCOc1ccc(S(=O)(=O)n2ccnc2)c2ccccc12 1%
Cn1c(=O)c2c(nc(N3CCCCCC3)n2CC(=O)c2ccc(Br)cc2)n(C)c1=O -1%
CCOc1ccc(OCC)c(NC(=O)C(NS(=O)(=O)c2ccc3c(c2)oc(=O)n3C)C(C)C)c1 (stereo unspecified) -2%
Cn1cccc1Cc1nnc(SCC(=O)NCc2ccc3c(c2)OCO3)n1CCc1ccccc1 -4%
Cn1c(=O)[nH]c(=O)c2c1nc(CN(Cc1ccccc1)Cc1ccccc1)n2CCN1CCOCC1 -6%
C=CCn1c(=N)n(CC(O)COc2ccc(OC)cc2)c2ccccc21 (stereo unspecified) 0%
CCOc1cc(C(=O)Nc2ncccn2)cc(OCC)c1OCC 11.5%
Cc1nnc(C)n1/N=C/c1ccc(C(C)C)cc1 -4%
N#CCCN1CCN(S(=O)(=O)c2ccc(S(=O)(=O)NC3CC3)cc2)CC1 1%
Cc1nnc(NC(=O)CCC(=O)N2CCC(C)CC2)s1 -0.5%
O=C(CCn1c(=S)[nH]c2ccccc2c1=O)NCCCN1CCCC1=O 5%
CC(=O)c1c(N)n(C)c(=O)n(C)c1=O 9%
CCCn1nnc2sc3c(c2c1=O)CCC(C)C3 (stereo unspecified) 4%
CC1CCCN(C(=O)c2ccc3c(c2)C(=O)N(CCC2=CCCCC2)C3=O)C1 (stereo unspecified) 0%
CCCCC(=O)N(c1ccc(OC)cc1)C1C=CS(=O)(=O)C1 (stereo unspecified) -1%
CCCCn1c(=S)[nH]c2ncccc2c1=O 1%
O=S1(=O)CC(NCc2ccccc2)C(Nc2ccc(Cl)cc2)C1 (stereo unspecified) -8%
CCCCCCn1c(CN2CCCCC2)nc2c1c(=O)n(C)c(=O)n2C -6%
COc1ccccc1C(=O)N1CCN=C1SCc1cccnc1 2%
Cc1ccc(S(=O)(=O)N2C3C=CC(C3)C2C(=O)O)cc1 (stereo unspecified) 5%
COc1cccc(N(C(=O)c2ccn[nH]2)C2(C(=O)Nc3c(C)cccc3C)CCCCC2)c1 3%
CCOC(=O)C1CCN(C(=O)C2CCN(S(=O)(=O)N3CCCC3)CC2)CC1 6%
COc1ccc(-c2nc(CS(=O)CC(=O)NCc3cccnc3)c(C)o2)cc1OC (stereo unspecified) 3%
Cc1noc(C)c1S(=O)(=O)N1CCCC(C(=O)Nc2nccs2)C1 (stereo unspecified) 0%
CCN(CC)S(=O)(=O)N1CCC(C(=O)NC(C)CCc2ccccc2)CC1 (stereo unspecified) 3%
COc1cccc(-n2c(Cc3cc(=O)[nH]c(=O)[nH]3)nnc2SCC(=O)Nc2ccccc2)c1 5%
Cc1cccc(N2C(=O)SC(N(CC(=O)O)c3cccc(C)c3)C2=O)c1 (stereo unspecified) 7%
CCN(Cc1ccccc1)C(=O)CSc1nc(C)cc2c1C(=O)OC2 -9%
CCOc1ccc(CNC(=O)C2CCC(=O)N2C2CCCC2)cc1OC (stereo unspecified) -7%
O=C(CN1CCN(S(=O)(=O)c2ccc(F)cc2)CC1)Nc1ccccc1F -1%
COc1ccc(OC)c(N=Cc2c(O)[nH]c3ccccc23)c1 8%
O=C1c2cccnc2C(=O)N1Cc1cccs1 0%
COc1ccccc1CNC(=O)CCn1c(=O)sc2ccccc21 5%
CSCCC(NC(=O)C1CCC(C)CC1)C(=O)NCc1ccco1 (stereo unspecified) 3%
CC(=O)c1c(C)c[nH]c1C 3%
CCOC(=O)c1cnc(-n2nc(C)cc2C)nc1Nc1cccc(C(C)=O)c1 0%
CCOc1cc(/C=N/n2cnnc2)c(Br)cc1O 9%
CC1CN(C(=O)c2ccc3c(c2)OCO3)OC(c2ccccc2)O1 (stereo unspecified) 4%
CCOC(=O)N1CCN(C(=O)c2n[nH]c(=O)c3ccccc23)CC1 -9%
CCOC(=O)N1CCN(S(=O)(=O)c2cc3c(cc2C)NC(=O)CO3)CC1 -8%
Cc1oc(-c2ccccc2F)nc1CS(=O)(=O)CC(=O)NCCCN(C)C1CCCCC1 -7%
O=C(NCc1cccnc1)c1ccc(CS(=O)(=O)c2ccc(Br)cc2)o1 3%
CCOC(=O)c1ccc(-n2c(C)nc3c(cnn3-c3ccccc3C)c2=O)cc1 -2.3%
CCOc1cc2[nH]c(=O)n(CCC(=O)NCc3ccc(OC)cc3)c(=O)c2cc1OCC 1%
COc1ccccc1NC(=O)CN1CCN(S(=O)(=O)c2ccc(Br)cc2)CC1 1%
O=C(O)CCC(=O)Nc1ccc(N2CCOCC2)cc1 2%
S=C1SCN(CCN2CCOCC2)CN1Cc1ccccc1 -3%
Cc1ccc(S(=O)(=O)NCCN2CCOCC2)cc1C -2%
CN1CCCc2cc(C#N)c(=O)[nH]c21 -3%
CCN1CCN(c2ncnc3c2oc2nc(C)c4c(c23)CC(C)(C)OC4)CC1 9%
CCOc1ccc(NC(=O)CC2NCCNC2=O)cc1 (stereo unspecified) 0.7%
O=C(CN1CCOCC1)N1CCCc2c1c(=O)oc1ccc(OCc3ccccc3)cc21 -5%
Cc1ccc2nc3n(c(=O)c2c1)CCC3 5%
CCOC(=O)Cn1c(N)c(C(=O)OC)sc1=S -9%
CCOc1ccc(/C(O)=C2/C(=O)C(=O)N(Cc3cccnc3)C2c2ccc(N(C)C)cc2)c(C)c1 (stereo unspecified) -4%
CCOC(=O)C1CCN(C(=O)C2CCN(S(=O)(=O)CC)CC2)CC1 0%
Cn1nnnc1SCc1cc(=O)[nH]c2ccccc12 -4%
O=C(CC(NCCN1CCOCC1)C(=O)O)Nc1cccc(Cl)c1 (stereo unspecified) 5%
CC(=O)Nc1cc(C(=O)O)ccc1S(=O)(=O)c1ccc(Cl)cc1 5%
O=C(c1ccc(=O)[nH]c1)N(Cc1ccco1)C1(C(=O)NC2CCCCC2)CCCCC1 8%
COC(=O)c1cc(S(=O)(=O)NC2CCN(Cc3ccccc3)CC2)cn1C 12%
CC(c1ccco1)N(C(=O)c1ccc(S(=O)(=O)N2CCCCC2)cc1)c1ccccn1 (stereo unspecified) -5%
O=C1CC(c2cccc(F)c2)C2=C(CCCC2=O)N1 (stereo unspecified) 0%
Cc1nc(NC(=O)C23CCC(C)(C(=O)O2)C3(C)C)sc1C (stereo unspecified) 2%
CC1Cc2nc(SCC(=O)Nc3ccccc3F)n(C)c(=O)c2S1 (stereo unspecified) -5.7%
Cc1ccc(C)c(NS(=O)(=O)c2cc(Br)cnc2N)c1 -9%
O=C1CC(c2cccc(Br)c2)C2=C(CCCC2=O)N1 (stereo unspecified) -3%
COc1cccc(NC(=O)Cn2cnc3sc(C)c(S(=O)(=O)N4CCN(C)CC4)c3c2=O)c1 1%
CCOC(=O)CSc1nnc(CNC(=O)c2cccs2)n1-c1ccccc1 -4%
O=C1N=C(N2CCOCC2)CS1 5%
C=CCOC(=O)C1=C(C)OC(N)=C(C#N)C1c1ccc(F)cc1 (stereo unspecified) -2.5%
CCOC(=O)c1ccc(Nc2cc(C)nc3nc(C)nn23)cc1 5%
COCCCNC(=O)CCc1nc2cccnc2n1Cc1ccc(OC)cc1 4%
COc1cccc(Oc2ccc(N)cc2)c1 8%
CCCN1CCN(C(=O)Cn2ncc3ccccc32)CC1 5%
Cc1cccc(N2CCN(C(=O)C3CCN(S(=O)(=O)c4cnc[nH]4)CC3)CC2)c1C 0%
COc1cccc(NC(=O)C2CCCN2C(=O)OCc2ccccc2)c1 (stereo unspecified) -5%
CC(=O)c1c(C)[nH]c(C(=O)NCCCN2CCCC2)c1C 1%
COc1cc2[nH]c(=S)n(CCN3CCCCC3C)c(=O)c2cc1OC (stereo unspecified) -3%
Cn1c(=O)cc(OCCCC(=O)N2CCN(c3ccccn3)CC2)c2ccccc21 -10%
Cc1cccn2c(=O)c3cc(C(=O)NCc4ccccn4)n(C)c3nc12 -2%
Cc1nc(SCC(=O)Nc2cc(C)on2)c2c3c(sc2n1)CCCC3 -3.5%
COc1ccc(C(=O)N(CCN2CCOCC2)CC(=O)NC2CCCC2)cc1OC 6.5%
O=C(CN1CCOc2ccccc21)N1CCC(Cc2ccccc2)CC1 -1%
CCOC(=O)CSc1nnc(CNC(=O)Cc2ccccc2)n1-c1ccccc1OC -3%
CC1CCC(NS(=O)(=O)c2ccc3c(c2)n(C)c(=O)c(=O)n3C)CC1 (stereo unspecified) 6%
COc1cc(OC)cc(-c2nc3nc(C)c(CCC(=O)NCc4ccco4)c(C)n3n2)c1 -2.7%
Cc1cc(C)nc(-n2nc(C)cc2NC(=O)c2ccc(Br)o2)n1 1.5%
Cc1nc2ccc(NC(=O)N3CCC(c4ccccc4)C3)cc2nc1C (stereo unspecified) -3%
O=C(CNS(=O)(=O)c1ccc(Br)s1)NCc1ccc2c(c1)OCO2 -4%
